This is an account of results in PubChem BioAssay (EPA / NIEHS).

SMILES strings stand for the structures. Some compounds were tested as several samples or in several runs, with calls that do not always agree. Calls of active or inactive are those of the source. How the source made its calls: active means hit-call score of the fitted dose curve at least 0.9, where 1 is the maximum; inactive means score below 0.9.

Read-out in one assay: Interleukin-8 (IL8), CXCL8 (gene 3576)
The experiment in a line: BSK_LPS_IL8: BioMAP Diversity Plus: LPS Assay for Interleukin-8 (IL8) Biomarker Activity (AID 2283078). As to conditions: primary human HUVEC with PBMC; actives raise or lower the signal. The essentials:
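Readout is IL-8 by ELISA, taken 24 h after compounds were added to LPS-stimulated endothelial/PBMC co-cultures. Both increases and decreases relative to DMSO control were scored through bidirectional fitting.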
In the case of `OCc1c[nH]c2ccccc12`, the outcome was inactive.

As for `c1ccc2cc3ccccc3cc2c1`, the outcome was inactive.

Consider `O=S(=O)(O)CCC(F)(F)C(F)(F)C(F)(F)C(F)(F)C(F)(F)C(F)(F)F`, for which the AC50 – broadly, the midpoint of the concentration-response curve, whichever way the signal moves – is 22.5 µM (active) and the outcome was inactive.

`Cc1nccn1-c1ccc(Sc2cccc(C3(C(N)=O)CCOCC3)c2)cc1`: the result was inactive.

Take `c1ccc(C(O[C@@H]2CCCN(CCc3ccc4c(c3)OCO4)C2)c2ccccc2)cc1`: the AC50 was 20 µM (active).

Turning to `CCCCOC(=O)c1ccccc1`, the result was inactive.

With `FC(F)(F)C(F)(F)C(F)(F)C(F)(F)C(F)(F)C(F)(F)I`, the result was inactive.

For the compound `Cc1nc(-c2ccccn2)ncc1C(=O)Nn1cc(C)c2cc(F)ccc21`, the result was inactive.

On to `O=C(O)[C@H](O)[C@@H](O)C(=O)O`, for which the result was inactive.

`Cc1cccc(O)c1C`: the outcome was inactive.

`C[Si](C)(C)C(F)(F)C(F)(F)C(F)(F)F`: the outcome was inactive.

Take `COc1cc2c(c(OC)c1OC)-c1ccc(OC)c(=O)cc1[C@@H](NC(C)=O)CC2`: the result was inactive.

Turning to `OCCC(F)(F)C(F)(F)C(F)(F)C(F)(F)F`, the outcome was inactive.

Turning to `O=C(O)c1cccc(C(=O)O)c1`, the outcome was inactive.

With `CNC(C)=O`, the result was inactive.

Consider `CCCCCCCC1CCC(=O)O1` (configuration not stated), for which the outcome was inactive.

As to `C[C@@H](Oc1ccc(CNC(=O)c2cccnc2Oc2ccc3c(c2)OCO3)c(F)c1)C(=O)O`, the outcome was inactive.

Read-out in the next assay: not listed separately
The experiment in a line: BSK_LPS_SRB: Viability Assessment in the BioMAP Diversity Plus: LPS Assay (AID 2283079).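 Further: total protein by sulforhodamine B absorbance as a cytotoxicity measure; measured one day after compound addition; fitted in both directions against DMSO so loss or gain of signal counts.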 As to conditions: primary human HUVEC with PBMC. The essentials: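 Readout is SRB absorbance at 560 nm (0.1% stain, TCA-fixed parallel cultures) as a total-protein cytotoxicity measure. Cells: primary human umbilical vein endothelium plus peripheral blood mononuclear cells, 24 h after chemical exposure; DMSO served as baseline.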
In the case of `OCc1c[nH]c2ccccc12`, the result was inactive.

With `c1ccc2cc3ccccc3cc2c1`, the outcome was inactive.

With `COc1cc(C(C)C)c2c(c1)S(=O)(=O)N(COc1cc(=O)n3cccc(OCCN4CCCCC4)c3n1)C2=O`, the outcome was inactive.

`O=S(=O)(O)CCC(F)(F)C(F)(F)C(F)(F)C(F)(F)C(F)(F)C(F)(F)F`: the result was inactive.

In the case of `Cc1nccn1-c1ccc(Sc2cccc(C3(C(N)=O)CCOCC3)c2)cc1`, the result was inactive.

With `CC(C)CC(C)O` (configuration not stated), the result was inactive.

On to `NC(=O)NN=Cc1ccc([N+](=O)[O-])o1`, for which the result was inactive.

For the compound `c1ccc(C(O[C@@H]2CCCN(CCc3ccc4c(c3)OCO4)C2)c2ccccc2)cc1`, the AC50 was 26.3 µM (active).

On to `CCCCOC(=O)c1ccccc1`, for which the result was inactive.

Take `FC(F)(F)C(F)(F)C(F)(F)C(F)(F)C(F)(F)C(F)(F)I`: the outcome was inactive.

Consider `NC(=O)N1c2ccccc2C=Cc2ccccc21`, for which the outcome was inactive.

In the case of `Cc1nc(-c2ccccn2)ncc1C(=O)Nn1cc(C)c2cc(F)ccc21`, the outcome was inactive.

In the case of `O=C(O)[C@H](O)[C@@H](O)C(=O)O`, the result was inactive.

On to `Cc1cccc(O)c1C`, for which the result was inactive.

Consider `C[Si](C)(C)C(F)(F)C(F)(F)C(F)(F)F`, for which the outcome was inactive.

Regarding `CCOC(N)=O`, the outcome was inactive.

With `OC[C@H]1O[C@@H]2O[C@H]3[C@H](O)[C@@H](O)[C@@H](O[C@H]4[C@H](O)[C@@H](O)[C@@H](O[C@H]5[C@H](O)[C@@H](O)[C@@H](O[C@H]6[C@H](O)[C@@H](O)[C@@H](O[C@H]7[C@H](O)[C@@H](O)[C@@H](O[C@H]1[C@H](O)[C@H]2O)O[C@@H]7CO)O[C@@H]6CO)O[C@@H]5CO)O[C@@H]4CO)O[C@@H]3CO`, the outcome was inactive.

For `COc1cc2c(c(OC)c1OC)-c1ccc(OC)c(=O)cc1[C@@H](NC(C)=O)CC2`, the AC50 is 0.245 µM (active).

With `OCCC(F)(F)C(F)(F)C(F)(F)C(F)(F)F`, the outcome was inactive.

As to `O=C(O)c1cccc(C(=O)O)c1`, the result was inactive.

For the compound `CNC(C)=O`, the result was inactive.

With `CCCCCCCC1CCC(=O)O1` (configuration not stated), the outcome was inactive.

As to `O=C1CN(N=Cc2ccc([N+](=O)[O-])o2)C(=O)N1`, the outcome was inactive.

As to `COS(C)(=O)=O`, the result was inactive.

Consider `S=P(N1CC1)(N1CC1)N1CC1`, for which the result was inactive.

Take `C[C@@H](Oc1ccc(CNC(=O)c2cccnc2Oc2ccc3c(c2)OCO3)c(F)c1)C(=O)O`: the outcome was inactive.

For the compound `O=c1[nH]cnc2c1ncn2[C@H]1CC[C@@H](CO)O1`, the result was inactive.

Read-out in the next assay: Interleukin-1 alpha (IL1a), IL1A (gene 3552)
Put plainly: BSK_LPS_IL1a: BioMAP Diversity Plus: LPS Assay for Interleukin-1 alpha (IL1a) Biomarker Activity (AID 2283080). As to conditions: primary human HUVEC with PBMC; actives raise or lower the signal. The gist of the method: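 ELISA read-out of IL-1 alpha from a human primary vascular co-culture (endothelium plus PBMC) under LPS, sampled 24 hours post-dosing. Activity was fitted in both directions relative to DMSO controls.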
`OCc1c[nH]c2ccccc12`: the result was inactive.

Consider `c1ccc2cc3ccccc3cc2c1`, for which the result was inactive.

In the case of `COc1cc(C(C)C)c2c(c1)S(=O)(=O)N(COc1cc(=O)n3cccc(OCCN4CCCCC4)c3n1)C2=O`, the result was inactive.

`O=S(=O)(O)CCC(F)(F)C(F)(F)C(F)(F)C(F)(F)C(F)(F)C(F)(F)F`: the outcome was inactive.

Turning to `Cc1nccn1-c1ccc(Sc2cccc(C3(C(N)=O)CCOCC3)c2)cc1`, the outcome was inactive.

In the case of `CC(C)CC(C)O` (configuration not stated), the outcome was inactive.

Turning to `NC(=O)NN=Cc1ccc([N+](=O)[O-])o1`, the outcome was inactive.

For the compound `c1ccc(C(O[C@@H]2CCCN(CCc3ccc4c(c3)OCO4)C2)c2ccccc2)cc1`, the AC50 is 12.5 µM (active).

Take `CCCCOC(=O)c1ccccc1`: the outcome was inactive.

As for `FC(F)(F)C(F)(F)C(F)(F)C(F)(F)C(F)(F)C(F)(F)I`, the result was inactive.

Regarding `NC(=O)N1c2ccccc2C=Cc2ccccc21`, the result was inactive.

On to `Cc1nc(-c2ccccn2)ncc1C(=O)Nn1cc(C)c2cc(F)ccc21`, for which the result was inactive.

`O=C(O)[C@H](O)[C@@H](O)C(=O)O`: the outcome was inactive.

Consider `Cc1cccc(O)c1C`, for which the outcome was inactive.

Consider `C[Si](C)(C)C(F)(F)C(F)(F)C(F)(F)F`, for which the result was inactive.

Take `CCOC(N)=O`: the outcome was inactive.

For `OC[C@H]1O[C@@H]2O[C@H]3[C@H](O)[C@@H](O)[C@@H](O[C@H]4[C@H](O)[C@@H](O)[C@@H](O[C@H]5[C@H](O)[C@@H](O)[C@@H](O[C@H]6[C@H](O)[C@@H](O)[C@@H](O[C@H]7[C@H](O)[C@@H](O)[C@@H](O[C@H]1[C@H](O)[C@H]2O)O[C@@H]7CO)O[C@@H]6CO)O[C@@H]5CO)O[C@@H]4CO)O[C@@H]3CO`, the outcome was inactive.

For `COc1cc2c(c(OC)c1OC)-c1ccc(OC)c(=O)cc1[C@@H](NC(C)=O)CC2`, the AC50 was 0.827 µM (active).

Consider `OCCC(F)(F)C(F)(F)C(F)(F)C(F)(F)F`, for which the outcome was inactive.

Consider `O=C(O)c1cccc(C(=O)O)c1`, for which the result was inactive.

Turning to `CNC(C)=O`, the outcome was inactive.

Consider `CCCCCCCC1CCC(=O)O1` (configuration not stated), for which the result was inactive.

For `O=C1CN(N=Cc2ccc([N+](=O)[O-])o2)C(=O)N1`, the outcome was inactive.

For the compound `COS(C)(=O)=O`, the result was inactive.

Consider `S=P(N1CC1)(N1CC1)N1CC1`, for which the result was inactive.

Turning to `C[C@@H](Oc1ccc(CNC(=O)c2cccnc2Oc2ccc3c(c2)OCO3)c(F)c1)C(=O)O`, the outcome was inactive.

For `O=c1[nH]cnc2c1ncn2[C@H]1CC[C@@H](CO)O1`, the outcome was inactive.
